# Reference: the supplement of paper PMC10849652
# Targets with a hit are over-represented here; the source holds about 7,900 in all. About 0.6% of all pairs of compound and target were hits. A number with no mark means an inactive call.
# Assays:
# Assay in all cases: log2 fold change, soluble protein after heating vs DMSO (PISA); higher = thermal stabilisation; K562 cells, 10 uM, 30 min; active = over 0.2 and 3.5 SD of the protein, either way, in both replicates (recomputed)
# bafetinib = compound: Cc1ccc(NC(=O)c2ccc(CN3CC[C@H](N(C)C)C3)c(C(F)(F)F)c2)cc1Nc1nccc(-c2cncnc2)n1 [bafetinib]
# How it was run: (§1)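 Soluble protein was quantified by TMTpro 16plex LC-MS/MS after channel sums were equalised. It was obtained as the supernatant after 21,000xg for 90 min from pooled aliquots of K562 cells (2×10^6 cells/mL, 10 μM compound, 30 min) heated for 3 min across 48°C-58°C and extracted in PBS with 0.5% NP-40 at 4°C. Thermal stability values are relative to control samples and come from duplicates. They are given as log2 fold changes.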
# [1] = compound: Cc1cccc(CC(=O)N2CCc3c2ccc(-c2cn(C)c4ncnc(N)c24)c3F)n1
# How it was run: as §1
# nilotinib = compound: Cc1cn(-c2cc(NC(=O)c3ccc(C)c(Nc4nccc(-c5cccnc5)n4)c3)cc(C(F)(F)F)c2)cn1 [nilotinib]
# How it was run: as §1
# [2] = compound: Cc1nc(Nc2n[nH]c3c2CN(C(=O)N[C@H](CN(C)C)c2ccccc2)C3(C)C)c2sccc2n1
# How it was run: as §1
# dasatinib = compound: Cc1nc(Nc2ncc(C(=O)Nc3c(C)cccc3Cl)s2)cc(N2CCN(CCO)CC2)n1 [dasatinib]
# How it was run: as §1
# [3] = compound: Cc1ncc(-c2ccnc(Nc3ccc(S(C)(=O)=O)cc3)n2)n1C(C)C
# How it was run: as §1
# [4] = compound: Cn1cc(-c2ccc3c(c2)CCN3C(=O)Cc2cccc(C(F)(F)F)c2)c2c(N)ncnc21
# How it was run: as §1
# [5] = compound: Cn1cc(-c2ccc3nnc(C(F)(F)c4ccc5ncccc5c4)n3n2)cn1
# How it was run: as §1
# tipifarnib = compound: Cn1cncc1[C@@](N)(c1ccc(Cl)cc1)c1ccc2c(c1)c(-c1cccc(Cl)c1)cc(=O)n2C [tipifarnib]
# How it was run: as §1
# mubritinib = compound: FC(F)(F)c1ccc(/C=C/c2nc(COc3ccc(CCCCn4ccnn4)cc3)co2)cc1 [mubritinib]
# How it was run: as §1
# Sequence of UniProt P10619 (P10619 whole entry, looked up): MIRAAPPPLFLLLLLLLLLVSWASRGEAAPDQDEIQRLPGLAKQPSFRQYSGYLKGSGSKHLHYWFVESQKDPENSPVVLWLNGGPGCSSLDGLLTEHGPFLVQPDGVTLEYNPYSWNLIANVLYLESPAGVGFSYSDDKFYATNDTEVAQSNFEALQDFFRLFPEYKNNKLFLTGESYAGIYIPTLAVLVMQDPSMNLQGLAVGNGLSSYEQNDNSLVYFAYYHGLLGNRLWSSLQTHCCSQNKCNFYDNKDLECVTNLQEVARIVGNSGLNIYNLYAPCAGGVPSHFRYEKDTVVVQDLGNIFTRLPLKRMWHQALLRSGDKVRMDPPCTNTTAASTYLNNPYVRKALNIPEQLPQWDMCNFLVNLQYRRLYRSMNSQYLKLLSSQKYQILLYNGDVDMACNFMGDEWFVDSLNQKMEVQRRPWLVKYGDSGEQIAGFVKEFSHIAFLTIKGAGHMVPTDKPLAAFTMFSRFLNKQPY
# Sequence of UniProt Q9NWS6 (Q9NWS6 whole entry, looked up): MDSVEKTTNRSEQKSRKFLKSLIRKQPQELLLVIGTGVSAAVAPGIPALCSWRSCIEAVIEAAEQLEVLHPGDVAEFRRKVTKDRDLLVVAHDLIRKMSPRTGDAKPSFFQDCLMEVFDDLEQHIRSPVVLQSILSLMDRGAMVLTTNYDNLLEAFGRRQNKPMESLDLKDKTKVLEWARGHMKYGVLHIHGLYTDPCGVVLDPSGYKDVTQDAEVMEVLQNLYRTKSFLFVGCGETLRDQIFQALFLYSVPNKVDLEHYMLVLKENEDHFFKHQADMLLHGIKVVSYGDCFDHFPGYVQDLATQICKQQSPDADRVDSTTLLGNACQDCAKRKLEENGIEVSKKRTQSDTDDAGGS
# Sequence of UniProt Q8NBA8 (Q8NBA8 whole entry, looked up): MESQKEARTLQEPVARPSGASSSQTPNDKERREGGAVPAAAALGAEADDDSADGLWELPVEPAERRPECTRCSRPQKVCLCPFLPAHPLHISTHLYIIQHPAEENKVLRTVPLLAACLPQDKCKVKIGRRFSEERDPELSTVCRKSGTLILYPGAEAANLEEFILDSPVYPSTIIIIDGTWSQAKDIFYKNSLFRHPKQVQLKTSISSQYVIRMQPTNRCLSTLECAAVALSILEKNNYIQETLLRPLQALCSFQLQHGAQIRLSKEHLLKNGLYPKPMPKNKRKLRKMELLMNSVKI
# Sequence of UniProt O60911 (O60911 whole entry, looked up): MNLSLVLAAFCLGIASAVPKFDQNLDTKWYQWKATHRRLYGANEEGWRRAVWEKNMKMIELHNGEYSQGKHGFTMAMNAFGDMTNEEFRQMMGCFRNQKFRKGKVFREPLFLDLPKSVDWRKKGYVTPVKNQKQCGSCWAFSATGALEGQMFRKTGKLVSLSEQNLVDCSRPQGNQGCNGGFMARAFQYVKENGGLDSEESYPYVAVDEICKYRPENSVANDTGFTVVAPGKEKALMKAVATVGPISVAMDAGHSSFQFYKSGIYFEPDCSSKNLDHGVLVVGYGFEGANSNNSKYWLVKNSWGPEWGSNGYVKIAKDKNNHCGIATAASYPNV
# Sequence of UniProt Q9BW60 (Q9BW60 whole entry, looked up): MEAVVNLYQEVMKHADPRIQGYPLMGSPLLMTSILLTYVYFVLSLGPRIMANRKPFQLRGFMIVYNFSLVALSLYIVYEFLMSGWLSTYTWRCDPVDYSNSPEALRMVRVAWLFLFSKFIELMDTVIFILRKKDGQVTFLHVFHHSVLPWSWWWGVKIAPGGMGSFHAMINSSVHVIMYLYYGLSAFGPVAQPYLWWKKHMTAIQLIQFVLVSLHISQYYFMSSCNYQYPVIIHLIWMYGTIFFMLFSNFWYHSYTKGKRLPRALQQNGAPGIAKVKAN
# Sequence of UniProt Q9NYP7 (Q9NYP7 whole entry, looked up): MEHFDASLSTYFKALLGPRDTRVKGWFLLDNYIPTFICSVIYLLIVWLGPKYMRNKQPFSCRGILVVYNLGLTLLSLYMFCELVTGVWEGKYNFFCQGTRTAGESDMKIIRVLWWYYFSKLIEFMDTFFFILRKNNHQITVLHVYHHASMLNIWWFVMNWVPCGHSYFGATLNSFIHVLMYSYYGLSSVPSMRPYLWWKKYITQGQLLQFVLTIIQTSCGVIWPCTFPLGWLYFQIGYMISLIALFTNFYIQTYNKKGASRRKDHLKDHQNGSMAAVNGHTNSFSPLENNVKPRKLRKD
# Sequence of UniProt Q8TAG9 (Q8TAG9 whole entry, looked up): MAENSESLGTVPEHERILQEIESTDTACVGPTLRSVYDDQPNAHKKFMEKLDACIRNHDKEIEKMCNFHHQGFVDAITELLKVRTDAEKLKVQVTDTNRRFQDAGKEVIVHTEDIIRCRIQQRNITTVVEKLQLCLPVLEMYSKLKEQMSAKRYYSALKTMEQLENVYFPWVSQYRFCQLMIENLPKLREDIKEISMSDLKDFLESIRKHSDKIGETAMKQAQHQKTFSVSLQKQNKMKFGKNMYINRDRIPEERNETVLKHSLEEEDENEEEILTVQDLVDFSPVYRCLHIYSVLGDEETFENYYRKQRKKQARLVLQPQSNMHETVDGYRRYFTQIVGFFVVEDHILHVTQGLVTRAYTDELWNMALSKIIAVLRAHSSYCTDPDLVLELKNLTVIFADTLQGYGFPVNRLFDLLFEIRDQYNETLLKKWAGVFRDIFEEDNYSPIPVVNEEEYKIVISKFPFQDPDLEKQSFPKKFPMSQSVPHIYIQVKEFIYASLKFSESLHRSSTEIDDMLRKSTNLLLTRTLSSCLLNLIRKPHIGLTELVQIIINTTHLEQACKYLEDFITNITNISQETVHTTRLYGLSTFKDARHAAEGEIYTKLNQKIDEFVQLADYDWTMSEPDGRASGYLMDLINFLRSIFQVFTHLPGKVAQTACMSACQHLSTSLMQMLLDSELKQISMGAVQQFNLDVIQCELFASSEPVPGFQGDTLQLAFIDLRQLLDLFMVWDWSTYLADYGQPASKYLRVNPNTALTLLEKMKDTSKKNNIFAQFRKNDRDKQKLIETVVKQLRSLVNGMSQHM
# Sequence of UniProt Q14203 (Q14203 whole entry, looked up): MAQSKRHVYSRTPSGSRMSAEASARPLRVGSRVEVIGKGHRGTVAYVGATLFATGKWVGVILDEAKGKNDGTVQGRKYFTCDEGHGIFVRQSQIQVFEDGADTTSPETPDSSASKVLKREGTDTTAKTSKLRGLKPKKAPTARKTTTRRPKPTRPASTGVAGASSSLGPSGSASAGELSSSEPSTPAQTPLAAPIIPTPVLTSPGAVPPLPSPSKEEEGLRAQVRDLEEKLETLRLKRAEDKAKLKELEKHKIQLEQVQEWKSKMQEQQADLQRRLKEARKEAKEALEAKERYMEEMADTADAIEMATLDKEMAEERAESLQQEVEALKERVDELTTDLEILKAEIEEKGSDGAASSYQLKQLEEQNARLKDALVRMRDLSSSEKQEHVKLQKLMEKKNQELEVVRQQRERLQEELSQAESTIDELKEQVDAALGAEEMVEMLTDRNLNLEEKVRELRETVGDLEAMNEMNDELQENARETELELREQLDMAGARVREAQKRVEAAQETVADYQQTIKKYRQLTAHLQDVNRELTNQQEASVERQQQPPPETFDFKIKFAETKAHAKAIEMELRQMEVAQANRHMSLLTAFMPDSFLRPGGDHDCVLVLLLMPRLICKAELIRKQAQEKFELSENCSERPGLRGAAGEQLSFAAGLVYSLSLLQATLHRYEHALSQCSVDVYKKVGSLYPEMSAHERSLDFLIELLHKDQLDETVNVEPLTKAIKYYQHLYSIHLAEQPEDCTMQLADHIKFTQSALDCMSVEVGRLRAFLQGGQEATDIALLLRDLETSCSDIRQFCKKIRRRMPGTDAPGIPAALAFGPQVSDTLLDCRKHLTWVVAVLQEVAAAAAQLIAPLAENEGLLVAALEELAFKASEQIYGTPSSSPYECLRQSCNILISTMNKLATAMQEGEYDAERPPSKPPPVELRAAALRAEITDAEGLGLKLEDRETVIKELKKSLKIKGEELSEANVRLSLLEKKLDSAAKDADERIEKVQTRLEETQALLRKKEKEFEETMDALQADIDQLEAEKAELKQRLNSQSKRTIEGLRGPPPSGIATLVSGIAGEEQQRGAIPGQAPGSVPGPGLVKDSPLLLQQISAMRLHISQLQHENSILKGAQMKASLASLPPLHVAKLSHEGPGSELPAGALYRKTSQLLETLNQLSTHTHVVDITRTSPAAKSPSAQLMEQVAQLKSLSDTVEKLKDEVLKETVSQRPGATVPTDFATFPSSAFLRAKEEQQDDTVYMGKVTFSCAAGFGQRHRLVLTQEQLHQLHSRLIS
# Sequence of UniProt Q16254 (Q16254 whole entry, looked up): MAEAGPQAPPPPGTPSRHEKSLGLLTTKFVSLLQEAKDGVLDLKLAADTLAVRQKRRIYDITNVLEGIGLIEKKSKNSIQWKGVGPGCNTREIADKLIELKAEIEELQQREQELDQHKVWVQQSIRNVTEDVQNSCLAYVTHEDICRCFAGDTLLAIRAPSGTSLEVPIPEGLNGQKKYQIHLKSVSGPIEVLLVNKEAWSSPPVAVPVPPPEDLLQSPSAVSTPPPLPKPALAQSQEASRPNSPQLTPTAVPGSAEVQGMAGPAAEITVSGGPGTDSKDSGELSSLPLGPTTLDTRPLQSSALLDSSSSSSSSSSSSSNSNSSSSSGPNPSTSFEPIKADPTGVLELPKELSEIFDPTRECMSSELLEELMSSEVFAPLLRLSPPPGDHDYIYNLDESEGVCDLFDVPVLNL
# Sequence of UniProt Q96GE9 (Q96GE9 whole entry, looked up): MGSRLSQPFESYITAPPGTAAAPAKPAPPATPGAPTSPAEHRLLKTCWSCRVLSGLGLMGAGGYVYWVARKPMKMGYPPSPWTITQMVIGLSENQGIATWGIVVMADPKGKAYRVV
# Sequence of UniProt O75911 (O75911 whole entry, looked up): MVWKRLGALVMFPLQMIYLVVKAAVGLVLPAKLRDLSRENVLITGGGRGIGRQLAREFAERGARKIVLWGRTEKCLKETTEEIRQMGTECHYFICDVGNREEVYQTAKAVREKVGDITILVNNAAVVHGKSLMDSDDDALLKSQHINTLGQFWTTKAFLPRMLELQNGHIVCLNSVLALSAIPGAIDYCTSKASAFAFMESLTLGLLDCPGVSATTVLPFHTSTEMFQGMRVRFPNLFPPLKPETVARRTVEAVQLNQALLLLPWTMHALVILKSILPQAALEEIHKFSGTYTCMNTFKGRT
Target,log2 fold change (bafetinib),log2 fold change [1],log2 fold change (nilotinib),log2 fold change [2],log2 fold change (dasatinib),log2 fold change [3],log2 fold change [4],log2 fold change [5],log2 fold change (tipifarnib),log2 fold change (mubritinib)
DHPS (UniProt P49366),0.026,-0.057,0.035,0.001,0.014,0.004,0.008,-0.005,-0.047,0.061
DCAF16 (UniProt Q9NXF7),-0.051,-0.056,-0.005,-0.004,-0.179,0.005,-0.031,0.091,-0.155,-0.085
FAF2 (UniProt Q96CS3),-0.058,-0.022,-0.042,-0.049,-0.075,0,0.017,-0.04,-0.021,-0.011
CYFIP1 (UniProt Q7L576),-0.064,0.002,-0.015,-0.064,-0.05,-0.024,0.049,-0.006,-0.011,0.022
ELOVL1 (UniProt Q9BW60),-0.245,0.12,-0.126,0.024,-0.041,-0.011,0.139,-0.097,-0.093,0.011
ELOVL5 isoform 2 (UniProt Q9NYP7),-0.166,0.124,-0.182,0.021,-0.147,-0.054,0.063,0.011,-0.204,0.068
DIAPH1 (UniProt O60610),0.088,0.057,-0.011,-0.197,-0.055,0.077,-0.083,-0.035,-0.077,0.039
FAM83D (UniProt Q9H4H8),-0.022,0.145,-0.069,-0.088,-0.241,0.016,-0.073,-0.027,-0.107,0.023
DNAH5 (UniProt Q8TE73),-0.065,-0.084,-0.006,0.015,0.085,-0.015,0,-0.06,0.267,0.032
EHBP1L1 (UniProt Q8N3D4),0.194,-0.006,-0.081,-0.218,-0.123,0.256,0.005,0.006,-0.039,0.007
ETNK1 (UniProt Q9HBU6),-0.042,0.037,-0.043,0.08,-0.07,0.06,0.026,0.008,-0.183,0.036
DIP2A (UniProt Q14689),-0.005,-0.019,0.005,-0.07,-0.04,0.01,0.043,-0.053,0.02,0.002
FAM117A (UniProt Q9C073),-0.021,0.004,-0.047,-0.083,-0.046,-0.018,0.016,0.032,0.039,0.024
DCAF13 (UniProt Q9NV06),0.178,0,0.006,0.102,0.077,-0.05,-0.249,-0.173,0.193,-0.106
DHX36 (UniProt Q9H2U1),0.065,0.015,-0.066,0.052,-0.01,0.045,-0.076,-0.059,0.002,-0.128
EXOC6 (UniProt Q8TAG9),-0.013,0.036,-0.013,-0.196,-0.22,-0.013,0.042,0.028,-0.076,0.07
CTSH (UniProt P09668),-0.071,-0.034,0.166,0.03,0.084,-0.041,0.055,0.056,0.09,-0.063
EHD2 (UniProt Q9NZN4),-0.051,0.008,-0.062,0.01,-0.112,0.003,0.012,-0.031,-0.028,-0.061
DDX5 (UniProt P17844),0.272,0.018,0.166,-0.092,-0.19,0.076,0.029,0.046,-0.155,0.326

Target,log2 fold change (bafetinib),log2 fold change [1],log2 fold change (nilotinib),log2 fold change [2],log2 fold change (dasatinib),log2 fold change [3],log2 fold change [4],log2 fold change [5],log2 fold change (tipifarnib),log2 fold change (mubritinib)
DTWD2 (UniProt Q8NBA8),-0.023,-0.008,0.065,-0.019,0.126,0.022,0.215,0.096,-0.071,-0.087
EIF4A1 (UniProt P60842),0.032,0.014,-0.135,-0.063,-0.114,-0.047,0.036,-0.022,-0.058,-0.08
DUS2 (UniProt Q9NX74),-0.017,-0.025,-0.243,-0.032,-0.07,0.014,-0.072,0.01,0.094,0.045
"EED, A0A5F9ZI63",0.019,-0.024,-0.027,0.043,0.015,-0.025,-0.076,-0.029,-0.014,-0.066
FAM122A (UniProt Q96E09),-0.096,-0.185,0.027,-0.184,-0.054,0.059,0.024,0.037,-0.059,0.009
EXOC4 (UniProt Q96A65),0.012,0.11,-0.068,-0.155,-0.15,-0.031,-0.026,0.013,-0.088,0.078
DMAC1 (UniProt Q96GE9),-0.138,-0.047,-0.083,0.067,0.118,-0.007,-0.014,0.095,-0.156,0.085
E2F4 (UniProt Q16254),-0.053,-0.026,-0.016,-0.141,-0.095,0.012,-0.007,-0.006,-0.009,0.01
"FADS1, A0A0A0MR51",-0.03,0.062,0.004,-0.005,0.011,-0.019,0.253 (active),-0.045,-0.021,0.028
DHCR7 (UniProt Q9UBM7),0.428 (active),-0.005,-0.282,-0.005,-0.109,0.05,0.257,-0.016,-0.167,0.166
CUX1 isoform 3 (UniProt P39880),-0.054,-0.032,-0.008,-0.06,-0.016,0.044,0.023,0.08,0.046,0.037
DNM2 (UniProt P50570),-0.035,0,-0.054,-0.003,-0.099,0,0.075,0.007,-0.071,0.017
EDC3 (UniProt Q96F86),-0.022,-0.013,-0.142,-0.127,-0.006,-0.151,-0.019,-0.006,-0.035,0
DHRS3 (UniProt O75911),0.027,0.017,0.101,-0.031,0.188,-0.025,0.323 (active),0.164,0.012,0.081
DCUN1D1 (UniProt Q96GG9),-0.083,0.026,-0.025,-0.018,-0.047,0,0.008,0.03,-0.059,0.015
CTSV (UniProt O60911),-0.696 (active),-0.24,0.036,0.142,0.061,-0.056,0.016,-0.002,0.026,-0.009
CTSZ (UniProt Q9UBR2),-1.01 (active),-0.027,0.028,-0.146,0.054,-0.022,0.058,0.022,0.052,0.033
DBT (UniProt P11182),0.02,-0.037,0.036,-0.014,-0.002,-0.033,-0.026,-0.03,0.011,-0.207 (active)
EEA1 (UniProt Q15075),-0.043,-0.021,0.013,0,0.061,0.004,-0.015,0.028,0.007,0.041

Target,log2 fold change (bafetinib),log2 fold change [1],log2 fold change (nilotinib),log2 fold change [2],log2 fold change (dasatinib),log2 fold change [3],log2 fold change [4],log2 fold change [5],log2 fold change (tipifarnib),log2 fold change (mubritinib)
F5 (UniProt P12259),-0.076,-0.02,0.021,0.019,0.05,0.023,0.072,0.111,0.153,-0.089
EEF1B2 (UniProt P24534),0.006,0.025,-0.042,-0.03,0.026,0.043,-0.057,-0.054,-0.109,0.058
EFL1 (UniProt Q7Z2Z2),-0.043,-0.014,-0.147,-0.052,-0.077,0.003,0.021,0.028,-0.026,-0.109
DDOST (UniProt P39656),-0.035,-0.001,-0.005,0.033,0.016,-0.039,-0.04,0,0.047,-0.022
DPH5 isoform 5 (UniProt Q9H2P9),0.025,0.037,0.013,-0.023,0.253 (active),0.003,0.085,0.006,-0.121,0.049
DHFR (UniProt P00374),0.191,0.026,0.185,-0.022,-0.187,0.076,0,0.182,0.177,-0.225
DTYMK (UniProt P23919),0.044,0.007,0.042,0.041,-0.151,-0.029,0.045,0.002,-0.019,0.078
FAM160B1 (UniProt Q5W0V3),-0.018,0.023,-0.032,-0.049,-0.082,-0.014,-0.053,-0.039,0.115,0.023
EIF3J (UniProt O75822),-0.067,0.266 (active),0.001,-0.019,-0.018,0.008,0.022,-0.014,-0.013,0.033
CTU1 (UniProt Q7Z7A3),-0.024,0.067,-0.062,-0.03,-0.145,-0.03,0.035,0.02,-0.043,0.067
EOGT (UniProt Q5NDL2),-0.009,-0.025,-0.044,0.055,-0.052,-0.005,-0.082,-0.038,0.029,-0.021
DCTN1 isoform 4 (UniProt Q14203),0.057,0.037,-0.052,-0.052,-0.256,-0.018,0.003,-0.015,-0.054,0.038
EGLN1 (UniProt Q9GZT9),-0.031,-0.018,0.066,-0.026,-0.073,-0.036,-0.01,0.017,0.016,-0.116
CTSA (UniProt P10619),-0.595 (active),-0.04,0.052,0.015,0.112,-0.001,0.019,0.005,0.16,0.007
DMXL1 (UniProt Q9Y485),-0.14,-0.034,-0.002,0.018,-0.099,-0.012,0.021,0.021,-0.035,-0.053
DDB1 (UniProt Q16531),-0.019,-0.025,-0.004,0.027,0.046,-0.016,0.011,-0.001,-0.014,0.023
DHX40 (UniProt Q8IX18),-0.033,0.038,-0.052,-0.289 (active),-0.229,0.118,0.103,0.035,0.017,0.084
FAM118A (UniProt Q9NWS6),-0.076,0,-0.092,-0.216,-0.314,-0.039,-0.019,0.135,-0.128,0.043
DCAF10 (UniProt Q5QP82),-0.002,-0.069,-0.052,0.041,0.026,-0.047,0.012,0.007,-0.054,-0.002
